Results filed as inconclusive are left out. A call without a number means that no potency is given here. Calls of active or inactive are those of the source. Calls follow the shape of the full dose curve.
What follows are molecules tested against Beta-2 adrenergic receptor (Homo sapiens) (UniProt P07550) (assay: Adrenergic beta2 receptor (ADRB2) small molecule antagonists, cell-based qHTS assay (AID 1963592; also: nearly all actives have a fitted effect of over 50% in size)). Details: CHO-ADRB2 cells, isoproterenol-stimulated cAMP HTRF ratio, 0.5 h; series mostly up to 92.4 µM.
Chain of Beta-2 adrenergic receptor (Homo sapiens) (P07550 whole entry, looked up): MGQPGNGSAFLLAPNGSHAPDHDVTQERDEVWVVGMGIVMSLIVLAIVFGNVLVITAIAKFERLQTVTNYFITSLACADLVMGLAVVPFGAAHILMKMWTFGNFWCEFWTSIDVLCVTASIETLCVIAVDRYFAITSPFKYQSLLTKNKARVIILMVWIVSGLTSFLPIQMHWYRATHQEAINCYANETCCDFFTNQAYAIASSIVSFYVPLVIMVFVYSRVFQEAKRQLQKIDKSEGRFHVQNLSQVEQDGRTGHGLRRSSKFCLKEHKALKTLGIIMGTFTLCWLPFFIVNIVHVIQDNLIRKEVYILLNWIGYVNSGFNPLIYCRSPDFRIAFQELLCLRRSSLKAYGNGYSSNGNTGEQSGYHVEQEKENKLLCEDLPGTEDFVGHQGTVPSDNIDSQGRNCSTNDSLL
Description: U.S. Tox21 Program National Center for Advancing Translational Sciences [NCATS] Division of Preclinical Innovation [DPI] U.S. Environmental Protection Agency [EPA] National Institutes of Environmental Health Sciences [NIEHS] National Toxicology Program [NTP] U.S. Food and Drug Administration [FDA] Tox21 Assay Overview: Beta adrenergic receptors (Beta-ARs) belong to the G-protein coupled receptor (GPCR) superfamily, includes three subtypes - beta1, beta2, and beta3. Beta1-AR is the predominant receptor subtype expressed in the heart, and beta2-AR is expressed in the kidney, lung, blood vessel and in the heart, and beta3 is found in the adipocytes. Beta1 and 2 ARs couple to Gs protein and elevate cyclic adenosine mono phosphate (cAMP), which activates protein kinase A and leads to the downstream signaling responsible for the physiological actions. Beta-AR agonists or antagonists are the most prescribed therapeutic agents for heart failure and asthma, and these were one of the first target receptors for the rational drug design. Tox21 10K compound library was screened using the cAMP-Gs dynamic assay (Cisbio Bioassays, Shelton, CT) to identify agonists/antagonists of the Gs-coupled human adrenergic, beta2 receptor (ADRB2) in the CHO-ADRB2 cell line (Codex BioSolutions, Inc. Gaithersburg, MD), which stably over-expresses ADRB2. The principle of cAMP-Gs dynamic assay is based on HTRF technology, which facilitates the fluorescence resonance energy transfer (FRET) between donor Europium cryptate and acceptor d2-labeled cAMP. The cAMP generated within cells competes with the red acceptor, d2-labled cAMP, for binding to the monoclonal anti-cAMP-cryptate (Europium donor). An increase in intracellular cAMP leads to the disruption of FRET signal, and the signal is inversely proportional to the cAMP concentration. Propranolol HCl (Sigma-Aldrich, St. Louis, MO) was used as a positive control in the screening.
Tox21 Assay Protocol Summary: CHO-ADRB2 cells were dispensed at 1,000/well in 4uL assay medium into white/solid 1536-well plates (Greiner Bio-One North America Inc., Monroe, NC) using a Multidrop Combi dispenser (ThermoFisher Scientific, Waltham, MA). The assay plates were incubated at 37C and 5% CO2 for an overnight (18-20hr). Then positive control and test compounds dissolved in DMSO were transferred to the assay plates at 23nL using a Pintool station (Wako, San Diego, CA). Following the compound and positive control transfer, 1uL agonist-stimulation mix containing 1nM Isoproterenol HCl, 100uM IBMX and 25uM Ro-20-1724 was added to each well of the assay plates using BioRAPTR Flying Reagent Dispenser (FRD, Beckman Coulter, Brea, CA). The assay plates were incubated at room temperature for 0.5hr. Then 2.5ul each d2-labled cAMP and anti-cAMP-cryptate solutions were added separately to each well of the assay plates using an FRD and the assay plates were incubated at room temperature for 1hr. The fluorescence signal was measured at two different wavelengths (665nm and 615nm) using an Envision plate reader (Perkin Elmer, Shelton, CT). Data were expressed as the ratio of 665 nm/615 nm.

Row | Structure (SMILES) | Potency
1 | COc1ccc(Cl)cc1C(=O)NCCc1ccc(S(=O)(=O)NC(=O)NC2CCCCC2)cc1 | inactive
2 | CCCCC(CC)COC(=O)c1ccc(C(=O)OCC(CC)CCCC)cc1 (stereo not given) | inactive
3 | O=[N+]([O-])c1ccccc1C(F)(F)F | inactive
4 | NC(=S)NNC(N)=S | inactive
5 | Clc1cc(Cl)c(Cl)cc1Cl | inactive
6 | CCC(=O)/C=C/C1C(C)=CCCC1(C)C (stereo not given) | inactive
7 | CCCCCCCCCCCCc1ccccc1O | inactive
8 | O=C(/C=C/C=C/c1ccc2c(c1)OCO2)N1CCCCC1 | inactive
9 | Nc1nc(=S)c2[nH]cnc2[nH]1 | inactive
10 | Cc1ccc([N+](=O)[O-])cc1N | inactive
11 | CCNc1ccccc1 | inactive
12 | C[Si](O[Si](C)(C)C)O[Si](C)(C)C | inactive
13 | Cc1cc(=O)[nH]c(=S)[nH]1 | inactive
14 | COc1ccc(C(=O)c2ccccc2)c(O)c1 | inactive
15 | C1COCCN1 | inactive
16 | Nc1ccc2c(c1)C(=O)c1ccccc1C2=O | inactive
17 | OB(O)O | inactive
18 | COC(=O)c1ccc(C=O)cc1 | inactive
19 | O=C(c1ccccc1)c1ccc(O)c(O)c1O | inactive
20 | CCOC(=O)CC(=O)OCC | inactive

Row | Structure (SMILES) | Potency
21 | Cc1c(OCC(F)(F)F)ccnc1CS(=O)c1nc2ccccc2[nH]1 (stereo not given) | inactive
22 | CCCCNC(N)=O | inactive
23 | Cc1ccccc1Cl | inactive
24 | [O-]/[N+](=N\O)c1ccccc1 | inactive
25 | C#C[C@]1(O)CC[C@H]2[C@@H]3CCC4=Cc5oncc5C[C@]4(C)[C@H]3CC[C@@]21C | inactive
26 | CCN(CC)C(=S)SSC(=S)N(CC)CC | inactive
27 | COC(=O)CC(=O)OC | inactive
28 | O=NO | inactive
29 | CCCCC(CC)COC(=O)/C=C/c1ccc(OC)cc1 (stereo not given) | inactive
30 | CCCCCCCCCC(=O)OC | inactive
31 | NC(=O)NC(N)=O | inactive
32 | CCCCCCCCCCC(CO)CCCCCCCC (stereo not given) | inactive
33 | CC(=O)OCC(COC(C)=O)OC(C)=O | inactive
34 | c1cnc2c(c1)ccc1cccnc12 | inactive
35 | c1ccc2n[nH]nc2c1 | inactive
36 | CC(C)(C)C1CCC(O)CC1 (stereo not given) | inactive
37 | COc1ccccc1[N+](=O)[O-] | inactive
38 | COc1cc(NC(=O)CC(C)=O)c(OC)cc1Cl | inactive
39 | Nc1cc(Cl)c(-c2cc(Cl)c(N)cc2Cl)cc1Cl | inactive
40 | CCCCCCCCCCCC[N+](C)(C)Cc1ccccc1 | inactive
